The target of the first assay is SIAE. As to the kind of experiment: pooled miR-30 sensor sort-seq; sequence = guide strand. The following applies: shRNA.
Turning to TATCTGTAACACAGTCATCTGC, the sensor-assay potency score (higher = more potent) is -0.344.

Take TAATCCATCAGTAAACTGCATT: the sensor-assay potency score (higher = more potent) was -1.07.

For TATCTTGTTGTCCTTTTTCTGC, the sensor-assay potency score (higher = more potent) was -1.26.

On to TTTAACTCGAACAACAGTTTGC, for which the sensor-assay potency score (higher = more potent) is -0.109.

In turn, TTGAGGTCCAATTTGTCTGTAG had a sensor-assay potency score (higher = more potent) of 0.183.

Take TTGATGTATGAAGCAAAGCGAA: the sensor-assay potency score (higher = more potent) was -1.38.

TTTCACACTGGTCACTTTCTTC: the sensor-assay potency score (higher = more potent) is -0.603.

TTAAATATCTGTAACACAGTCA came in with a sensor-assay potency score (higher = more potent) of 0.571.

For TTATTTTCTCCAAAGTCTGTTG, the sensor-assay potency score (higher = more potent) was -0.694.

The next assay has as its target SIK3. Described as above. The following applies: shRNA.
For the sequence TACTTGAACTCTTACTGTCTTG, the sensor-assay potency score (higher = more potent) was -0.689.

As for TTCATAATTTGAACTTCCCGGA, the sensor-assay potency score (higher = more potent) is -0.153.

Regarding TTAGTTGTTGGCATTCAGCTAT, the sensor-assay potency score (higher = more potent) is -0.107.

For the sequence TACATAAGCATCGTCGCTGTTC, the sensor-assay potency score (higher = more potent) is -0.402.

On to TTATCTATGATCTTGATAGCAA, for which the sensor-assay potency score (higher = more potent) is -0.377.

On to TTAATGACTGCAGTGTCTGTTC, for which the sensor-assay potency score (higher = more potent) is -0.0807.

As to TAGCTGAGCAGAATGTCTGTAA, the sensor-assay potency score (higher = more potent) is -0.0523.

In the case of TTGAACTCTTACTGTCTTGGAA, the sensor-assay potency score (higher = more potent) is -0.119.

For the sequence TATGATCTTGATAGCAACCTTG, the sensor-assay potency score (higher = more potent) is -0.675.

Sequence TCTGTTTGAACTTCCGACGTGC gave a sensor-assay potency score (higher = more potent) of 0.851.

Regarding TAAATCACGATGAACAATGTTC, the sensor-assay potency score (higher = more potent) was -0.457.

In the case of TCTAACACCAACATATGGCGGA, the sensor-assay potency score (higher = more potent) stood at 0.184.

A further assay has as its target SIPA1L2. Described as above. The settings on record: shRNA.
For TAGCTTGTGCTTCTCTTCTTGT, the sensor-assay potency score (higher = more potent) was -0.716.

As to TAATCTAATCCTGAGATGCGGA, the sensor-assay potency score (higher = more potent) was -0.642.

Consider TACTTTTTGAACAGTGAGCTGA, for which the sensor-assay potency score (higher = more potent) worked out at 0.29.

With TACAACATTCTTGGAATCCTTT, the sensor-assay potency score (higher = more potent) is -0.254.

Consider TAACAGTTCGAAGCTTTCGGAA, for which the sensor-assay potency score (higher = more potent) was -0.928.

For the sequence TTGTTCATCAAGCTTGAGCAGC, the sensor-assay potency score (higher = more potent) was -0.923.

As for TTGTCGAAGAATTAATTCCAGC, the sensor-assay potency score (higher = more potent) is -1.01.

In turn, TTATACATCTCTTCCTCTGTGC yielded a sensor-assay potency score (higher = more potent) of 0.628.

Turning to TTGTCTTGTTTTTCCTTCCGAA, the sensor-assay potency score (higher = more potent) is -0.306.

Turning to TTCAGCACAGTTGTCTACCGAG, the sensor-assay potency score (higher = more potent) is -0.567.

The sequence TTGAACTTTGAAGAGGCTCTGC had a sensor-assay potency score (higher = more potent) of 0.37.

Take TAGCGCTTCACTTTCTCCCTGT: the sensor-assay potency score (higher = more potent) turned out to be 0.691.

The next assay concerns the target SIRPD. The assay is described as above. The following applies: shRNA.
Take TTGCACATGGAACACATGTGTG: the sensor-assay potency score (higher = more potent) is -0.922.

Regarding TTGGATTCTGCTCAGTAACAAA, the sensor-assay potency score (higher = more potent) was -1.61.

Regarding TTGAACCACAAGACAGGTCCAT, the sensor-assay potency score (higher = more potent) is -0.0742.

For TACAGTCTGTGACATCTCCGTT, the sensor-assay potency score (higher = more potent) was -0.562.

On to TTACTCTGGGAAAGTTACCTTG, for which the sensor-assay potency score (higher = more potent) was -0.709.

For ATTTATTGTACGATCAAGCTGG, the sensor-assay potency score (higher = more potent) came to 0.545.

In turn, TTTGTTATTTACTTGTACGTTC came in with a sensor-assay potency score (higher = more potent) of 0.326.

(Values after the OligoGym collection.)
Also: reference of the scale not given here.
